# Measurements taken from article PMC7862700, “An all-to-all approach to the identification of sequence-specific readers for epigenetic DNA modifications on cytosine”.
# Key:
# Assay in all cases: DAPPL (digital affinity profiling via proximity ligation, sequencing); 10 mM Tris-HCl pH 7.5, 50 mM NaCl, 1 mM DTT, 4% glycerol, room temperature, 30 min; GST-TFs on glutathione beads, 16-mer random dsDNA library, 0.1% formaldehyde crosslink after washing; high values mean tight binding
# FLI1 = target: T1, FLI1 (Homo sapiens, UniProt Q01543 1-452); conditions: protein: recombinant; tags: N-terminal GST; dsDNA, one strand shown
# T1 sequence: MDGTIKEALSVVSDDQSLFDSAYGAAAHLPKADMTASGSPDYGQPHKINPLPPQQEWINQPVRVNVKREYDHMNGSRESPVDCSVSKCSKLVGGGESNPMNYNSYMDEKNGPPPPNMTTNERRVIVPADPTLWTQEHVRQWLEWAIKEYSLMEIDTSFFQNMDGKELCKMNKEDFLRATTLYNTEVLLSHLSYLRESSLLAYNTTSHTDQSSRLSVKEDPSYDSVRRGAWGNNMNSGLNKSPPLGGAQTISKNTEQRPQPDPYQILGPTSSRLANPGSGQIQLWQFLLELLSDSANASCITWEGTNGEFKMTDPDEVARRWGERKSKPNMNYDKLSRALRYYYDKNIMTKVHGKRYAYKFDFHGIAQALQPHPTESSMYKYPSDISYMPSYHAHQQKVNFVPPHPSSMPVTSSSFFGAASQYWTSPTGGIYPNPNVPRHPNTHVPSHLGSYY
# In short: (§1)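 Human transcription factors carrying a GST fusion were produced in yeast, bound to glutathione beads, tagged with DNA barcodes and pooled together with a tag-only sample. Each pool was held with 200 nmole of a random double-stranded 16-mer DNA library in Tris/NaCl/DTT/glycerol buffer for 30 min at room temperature, then washed, crosslinked in 0.1% formaldehyde, proximity-ligated with BsaI/T4 ligase (1 h, 37 °C), PCR-amplified and sequenced on an Illumina NextSeq500. Binding signal is the read frequency of each hexamer for a given factor divided by its frequency in the tag-only sample.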
# ELK1 = target: T2, ELK1 (Homo sapiens, UniProt P19419 1-428); conditions: protein: recombinant; tags: N-terminal GST; dsDNA, one strand shown
# T2 sequence: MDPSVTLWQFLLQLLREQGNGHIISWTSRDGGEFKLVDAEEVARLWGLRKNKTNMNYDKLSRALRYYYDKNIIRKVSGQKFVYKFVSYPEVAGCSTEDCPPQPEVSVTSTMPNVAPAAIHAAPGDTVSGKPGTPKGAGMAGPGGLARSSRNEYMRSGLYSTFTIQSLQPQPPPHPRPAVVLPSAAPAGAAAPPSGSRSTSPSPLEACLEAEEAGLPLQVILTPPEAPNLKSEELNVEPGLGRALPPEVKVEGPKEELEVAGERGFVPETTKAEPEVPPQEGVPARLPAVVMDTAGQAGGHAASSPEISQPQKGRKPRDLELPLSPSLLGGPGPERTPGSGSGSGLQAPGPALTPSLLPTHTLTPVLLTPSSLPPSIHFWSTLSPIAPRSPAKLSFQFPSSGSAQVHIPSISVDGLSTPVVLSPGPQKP
# In short: as §1
# GABPA = target: T3, GABPA (Homo sapiens, UniProt Q06546 1-454); conditions: protein: recombinant; tags: N-terminal GST; dsDNA, one strand shown
# T3 sequence: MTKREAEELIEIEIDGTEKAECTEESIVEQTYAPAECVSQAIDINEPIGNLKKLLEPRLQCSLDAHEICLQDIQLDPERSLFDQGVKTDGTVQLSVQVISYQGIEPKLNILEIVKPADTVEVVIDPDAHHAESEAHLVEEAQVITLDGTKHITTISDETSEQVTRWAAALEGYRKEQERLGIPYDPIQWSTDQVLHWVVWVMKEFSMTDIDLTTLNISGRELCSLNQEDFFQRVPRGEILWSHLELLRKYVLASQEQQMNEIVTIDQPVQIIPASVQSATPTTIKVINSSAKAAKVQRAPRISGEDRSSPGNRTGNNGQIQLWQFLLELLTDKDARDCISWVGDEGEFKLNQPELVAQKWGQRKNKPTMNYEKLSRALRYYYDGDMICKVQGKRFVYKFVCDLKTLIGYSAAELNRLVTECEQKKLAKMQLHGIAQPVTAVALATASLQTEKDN
# In short: as §1
# ERG = target: T4, ERG (Homo sapiens, UniProt P11308 1-479); conditions: protein: recombinant; tags: N-terminal GST; dsDNA, one strand shown
# T4 sequence: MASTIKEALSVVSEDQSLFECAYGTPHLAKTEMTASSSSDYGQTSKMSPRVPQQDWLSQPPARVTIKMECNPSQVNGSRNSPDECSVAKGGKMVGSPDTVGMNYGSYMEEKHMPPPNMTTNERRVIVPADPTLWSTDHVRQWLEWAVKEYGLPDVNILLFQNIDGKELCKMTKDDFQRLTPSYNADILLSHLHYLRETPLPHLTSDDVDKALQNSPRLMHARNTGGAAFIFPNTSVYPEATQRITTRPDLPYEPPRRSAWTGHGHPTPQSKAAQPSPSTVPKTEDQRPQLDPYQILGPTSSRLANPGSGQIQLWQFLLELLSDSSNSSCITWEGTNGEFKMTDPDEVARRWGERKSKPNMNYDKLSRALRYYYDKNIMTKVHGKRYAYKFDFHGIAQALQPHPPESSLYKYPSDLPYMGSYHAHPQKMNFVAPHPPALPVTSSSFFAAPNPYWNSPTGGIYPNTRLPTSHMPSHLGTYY
# In short: as §1
# ELF1 = ELF1 (Homo sapiens, UniProt P32519 1-619); conditions: protein: recombinant; tags: N-terminal GST; dsDNA, one strand shown
# Chain of ELF1 (P32519 whole entry): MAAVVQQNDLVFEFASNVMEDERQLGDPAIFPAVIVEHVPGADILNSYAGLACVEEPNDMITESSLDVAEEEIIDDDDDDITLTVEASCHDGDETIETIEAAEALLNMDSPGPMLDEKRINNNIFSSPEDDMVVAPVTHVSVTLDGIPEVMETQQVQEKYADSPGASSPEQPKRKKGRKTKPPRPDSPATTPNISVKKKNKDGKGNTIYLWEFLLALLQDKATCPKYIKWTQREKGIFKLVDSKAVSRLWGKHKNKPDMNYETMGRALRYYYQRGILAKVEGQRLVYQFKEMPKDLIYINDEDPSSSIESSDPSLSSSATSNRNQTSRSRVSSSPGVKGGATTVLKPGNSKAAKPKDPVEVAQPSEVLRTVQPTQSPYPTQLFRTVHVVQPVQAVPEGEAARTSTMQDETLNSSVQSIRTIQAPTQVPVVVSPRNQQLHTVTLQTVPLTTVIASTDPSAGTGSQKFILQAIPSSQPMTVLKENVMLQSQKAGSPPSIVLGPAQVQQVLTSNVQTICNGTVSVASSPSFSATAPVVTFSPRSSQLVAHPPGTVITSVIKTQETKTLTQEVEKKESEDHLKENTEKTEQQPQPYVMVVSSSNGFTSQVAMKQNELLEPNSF
# In short: as §1
# EHF = target: T5, EHF (Homo sapiens, UniProt Q9NZC4 1-300); conditions: protein: recombinant; tags: N-terminal GST; dsDNA, one strand shown
# T5 sequence: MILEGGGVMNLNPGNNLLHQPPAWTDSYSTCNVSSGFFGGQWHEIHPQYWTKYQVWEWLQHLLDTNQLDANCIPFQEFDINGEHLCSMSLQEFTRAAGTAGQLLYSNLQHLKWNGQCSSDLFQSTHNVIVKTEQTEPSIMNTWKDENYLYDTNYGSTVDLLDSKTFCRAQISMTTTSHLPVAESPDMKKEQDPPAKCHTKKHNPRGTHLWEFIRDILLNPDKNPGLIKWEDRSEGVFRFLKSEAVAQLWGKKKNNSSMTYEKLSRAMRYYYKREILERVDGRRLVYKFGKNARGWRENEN
# In short: as §1
# SPI1 = SPI1 (Homo sapiens, UniProt P17947 1-270); conditions: protein: recombinant; tags: N-terminal GST; dsDNA, one strand shown
# In short: as §1
# SPIB = SPIB (Homo sapiens, UniProt Q01892 1-262); conditions: protein: recombinant; tags: N-terminal GST; dsDNA, one strand shown
# Chain of SPIB (Q01892 whole entry): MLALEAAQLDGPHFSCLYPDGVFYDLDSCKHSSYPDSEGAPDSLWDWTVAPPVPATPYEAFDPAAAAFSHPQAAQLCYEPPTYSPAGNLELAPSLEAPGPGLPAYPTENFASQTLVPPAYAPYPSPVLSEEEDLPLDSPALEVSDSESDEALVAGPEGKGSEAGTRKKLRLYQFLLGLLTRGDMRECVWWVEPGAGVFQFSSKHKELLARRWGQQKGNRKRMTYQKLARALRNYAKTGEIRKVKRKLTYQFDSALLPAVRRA
# In short: as §1
# ELK3 = target: T6, ELK3 (Homo sapiens, UniProt P41970 1-407); conditions: protein: recombinant; tags: N-terminal GST; dsDNA, one strand shown
# T6 sequence: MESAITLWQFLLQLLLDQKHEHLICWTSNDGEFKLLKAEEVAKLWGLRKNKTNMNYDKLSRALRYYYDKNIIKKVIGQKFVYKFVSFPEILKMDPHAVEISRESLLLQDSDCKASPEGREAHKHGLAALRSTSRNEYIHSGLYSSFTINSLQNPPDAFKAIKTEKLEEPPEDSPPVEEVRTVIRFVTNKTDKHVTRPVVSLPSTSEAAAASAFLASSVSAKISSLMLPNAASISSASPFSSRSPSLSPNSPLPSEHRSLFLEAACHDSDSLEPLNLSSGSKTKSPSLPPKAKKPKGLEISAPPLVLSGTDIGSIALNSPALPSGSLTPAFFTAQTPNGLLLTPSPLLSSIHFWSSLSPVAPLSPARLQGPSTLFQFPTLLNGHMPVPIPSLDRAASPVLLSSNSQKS
# In short: as §1
# FEV = target: T7, FEV (Homo sapiens, UniProt Q99581 1-238); conditions: protein: recombinant; tags: N-terminal GST; dsDNA, one strand shown
# T7 sequence: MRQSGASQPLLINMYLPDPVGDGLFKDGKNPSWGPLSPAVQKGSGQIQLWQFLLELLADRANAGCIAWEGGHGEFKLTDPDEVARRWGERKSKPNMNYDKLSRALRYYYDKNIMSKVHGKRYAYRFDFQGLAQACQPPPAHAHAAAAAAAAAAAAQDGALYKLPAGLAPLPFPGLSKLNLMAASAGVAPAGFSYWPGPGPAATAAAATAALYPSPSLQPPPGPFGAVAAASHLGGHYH
# In short: as §1
# ETV5 = ETV5 (Homo sapiens, UniProt P41161 1-510); conditions: protein: recombinant; tags: N-terminal GST; dsDNA, one strand shown
# Chain of ETV5 (P41161 whole entry): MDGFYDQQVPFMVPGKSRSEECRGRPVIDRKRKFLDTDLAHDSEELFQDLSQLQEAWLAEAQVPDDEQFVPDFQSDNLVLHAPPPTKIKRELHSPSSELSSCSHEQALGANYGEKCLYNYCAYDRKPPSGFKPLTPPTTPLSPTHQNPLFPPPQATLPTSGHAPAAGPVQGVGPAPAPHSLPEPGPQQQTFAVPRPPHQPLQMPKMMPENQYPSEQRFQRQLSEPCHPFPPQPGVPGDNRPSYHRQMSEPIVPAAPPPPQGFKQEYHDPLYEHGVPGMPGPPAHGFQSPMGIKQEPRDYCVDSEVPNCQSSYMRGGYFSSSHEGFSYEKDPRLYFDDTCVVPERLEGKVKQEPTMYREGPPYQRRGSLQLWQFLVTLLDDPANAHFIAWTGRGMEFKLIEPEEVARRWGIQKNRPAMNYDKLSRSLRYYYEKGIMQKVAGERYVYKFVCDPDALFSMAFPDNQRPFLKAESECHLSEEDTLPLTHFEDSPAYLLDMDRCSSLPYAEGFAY
# In short: as §1
# HSF1 = HSF1 (Homo sapiens, UniProt Q00613 1-529); conditions: protein: recombinant; tags: N-terminal GST; chain copies: 3; dsDNA, one strand shown
# Chain of HSF1 (Q00613 whole entry): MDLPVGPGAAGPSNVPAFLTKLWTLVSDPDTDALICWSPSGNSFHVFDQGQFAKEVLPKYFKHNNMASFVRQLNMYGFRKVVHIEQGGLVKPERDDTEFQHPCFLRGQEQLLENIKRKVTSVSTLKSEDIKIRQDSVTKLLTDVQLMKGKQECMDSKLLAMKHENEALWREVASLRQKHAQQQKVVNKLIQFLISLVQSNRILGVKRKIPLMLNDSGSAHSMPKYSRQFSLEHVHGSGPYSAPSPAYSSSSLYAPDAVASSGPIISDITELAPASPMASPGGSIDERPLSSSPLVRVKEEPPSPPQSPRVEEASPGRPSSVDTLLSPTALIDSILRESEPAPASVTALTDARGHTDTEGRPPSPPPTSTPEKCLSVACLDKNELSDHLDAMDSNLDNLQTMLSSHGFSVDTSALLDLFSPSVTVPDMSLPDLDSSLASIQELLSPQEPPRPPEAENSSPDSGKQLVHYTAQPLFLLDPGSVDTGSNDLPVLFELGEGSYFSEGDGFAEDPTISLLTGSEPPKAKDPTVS
# In short: as §1
# SPIC = target: T8, SPIC (Homo sapiens, UniProt Q8N5J4 1-248); conditions: protein: recombinant; tags: N-terminal GST; dsDNA, one strand shown
# T8 sequence: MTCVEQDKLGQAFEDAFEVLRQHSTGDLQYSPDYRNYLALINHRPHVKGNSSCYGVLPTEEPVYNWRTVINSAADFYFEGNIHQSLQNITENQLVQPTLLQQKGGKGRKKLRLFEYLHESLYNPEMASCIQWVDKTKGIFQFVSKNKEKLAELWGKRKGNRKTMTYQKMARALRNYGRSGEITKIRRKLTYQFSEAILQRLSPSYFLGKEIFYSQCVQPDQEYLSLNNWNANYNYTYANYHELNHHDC
# In short: as §1
# ELF4 = ELF4 (Homo sapiens, UniProt Q99607 1-663); conditions: protein: recombinant; tags: N-terminal GST; dsDNA, one strand shown
# Chain of ELF4 (Q99607 whole entry): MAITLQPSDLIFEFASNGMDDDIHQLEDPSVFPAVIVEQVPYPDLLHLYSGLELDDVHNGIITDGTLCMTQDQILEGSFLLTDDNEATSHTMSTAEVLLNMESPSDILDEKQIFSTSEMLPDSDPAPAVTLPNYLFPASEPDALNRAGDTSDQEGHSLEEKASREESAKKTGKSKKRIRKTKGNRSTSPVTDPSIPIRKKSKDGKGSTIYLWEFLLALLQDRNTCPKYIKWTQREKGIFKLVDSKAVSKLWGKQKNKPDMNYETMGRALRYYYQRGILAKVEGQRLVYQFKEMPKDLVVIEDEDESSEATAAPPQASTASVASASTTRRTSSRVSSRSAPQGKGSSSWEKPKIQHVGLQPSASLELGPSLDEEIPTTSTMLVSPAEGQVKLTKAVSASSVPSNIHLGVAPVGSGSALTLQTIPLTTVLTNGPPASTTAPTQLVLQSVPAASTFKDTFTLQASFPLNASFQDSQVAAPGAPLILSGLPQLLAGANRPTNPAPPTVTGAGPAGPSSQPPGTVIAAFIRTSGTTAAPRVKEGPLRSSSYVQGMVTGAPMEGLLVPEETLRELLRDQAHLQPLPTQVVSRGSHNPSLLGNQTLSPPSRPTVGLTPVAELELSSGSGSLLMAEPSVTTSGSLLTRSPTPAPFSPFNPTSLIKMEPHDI
# In short: as §1
# ELK4 = target: T9, ELK4 (Homo sapiens, UniProt P28324-2 1-405); conditions: protein: recombinant; tags: N-terminal GST; dsDNA, one strand shown
# T9 sequence: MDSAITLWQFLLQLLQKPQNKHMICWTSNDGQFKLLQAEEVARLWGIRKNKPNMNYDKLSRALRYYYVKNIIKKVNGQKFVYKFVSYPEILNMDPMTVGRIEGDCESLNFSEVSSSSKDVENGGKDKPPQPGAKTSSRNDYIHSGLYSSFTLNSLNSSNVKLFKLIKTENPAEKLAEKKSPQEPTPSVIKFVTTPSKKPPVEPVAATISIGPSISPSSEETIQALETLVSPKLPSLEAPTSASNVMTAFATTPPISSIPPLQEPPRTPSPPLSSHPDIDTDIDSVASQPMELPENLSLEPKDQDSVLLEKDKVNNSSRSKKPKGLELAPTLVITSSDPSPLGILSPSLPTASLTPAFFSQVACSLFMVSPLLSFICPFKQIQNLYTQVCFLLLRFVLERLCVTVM
# In short: as §1
# ETV2 = target: T10, ETV2 (Homo sapiens, UniProt O00321 1-342); conditions: protein: recombinant; tags: N-terminal GST; dsDNA, one strand shown
# T10 sequence: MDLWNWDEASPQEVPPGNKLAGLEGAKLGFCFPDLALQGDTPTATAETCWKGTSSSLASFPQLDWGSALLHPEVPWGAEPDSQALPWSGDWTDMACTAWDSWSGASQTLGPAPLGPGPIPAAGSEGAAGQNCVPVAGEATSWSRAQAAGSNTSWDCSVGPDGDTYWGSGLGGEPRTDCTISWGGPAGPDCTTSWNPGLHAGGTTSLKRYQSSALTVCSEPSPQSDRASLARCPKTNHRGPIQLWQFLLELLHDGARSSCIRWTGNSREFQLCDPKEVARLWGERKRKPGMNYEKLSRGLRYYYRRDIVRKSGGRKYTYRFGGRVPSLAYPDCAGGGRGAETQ
# In short: as §1
# ELF3 = target: T11, ELF3 (Homo sapiens, UniProt P78545 1-371); conditions: protein: recombinant; tags: N-terminal GST; dsDNA, one strand shown
# T11 sequence: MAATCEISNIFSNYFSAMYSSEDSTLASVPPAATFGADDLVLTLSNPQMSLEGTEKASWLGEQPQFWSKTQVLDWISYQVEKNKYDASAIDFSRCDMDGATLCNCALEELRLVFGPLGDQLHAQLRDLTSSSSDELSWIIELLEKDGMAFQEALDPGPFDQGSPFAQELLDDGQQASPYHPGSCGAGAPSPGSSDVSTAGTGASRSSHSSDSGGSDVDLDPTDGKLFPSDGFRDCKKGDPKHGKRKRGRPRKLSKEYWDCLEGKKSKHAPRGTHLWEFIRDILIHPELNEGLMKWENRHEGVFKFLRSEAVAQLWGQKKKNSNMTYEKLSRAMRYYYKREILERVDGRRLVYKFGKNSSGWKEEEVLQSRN
# In short: as §1
# CRX = CRX (Homo sapiens, UniProt O43186 1-299); conditions: protein: recombinant; tags: N-terminal GST; dsDNA, one strand shown
# Chain of CRX (O43186 whole entry): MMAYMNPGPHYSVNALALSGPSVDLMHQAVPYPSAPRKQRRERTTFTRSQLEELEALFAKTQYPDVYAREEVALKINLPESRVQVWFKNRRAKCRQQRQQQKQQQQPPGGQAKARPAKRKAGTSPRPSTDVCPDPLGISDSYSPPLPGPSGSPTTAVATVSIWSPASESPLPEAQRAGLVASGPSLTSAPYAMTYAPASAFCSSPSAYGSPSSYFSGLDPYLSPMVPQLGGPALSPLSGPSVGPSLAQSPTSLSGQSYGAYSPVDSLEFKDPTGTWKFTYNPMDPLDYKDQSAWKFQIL
# In short: as §1
# ETV1 = ETV1 (Homo sapiens, UniProt P50549 1-477); conditions: protein: recombinant; tags: N-terminal GST; dsDNA, one strand shown
# Chain of ETV1 (P50549 whole entry): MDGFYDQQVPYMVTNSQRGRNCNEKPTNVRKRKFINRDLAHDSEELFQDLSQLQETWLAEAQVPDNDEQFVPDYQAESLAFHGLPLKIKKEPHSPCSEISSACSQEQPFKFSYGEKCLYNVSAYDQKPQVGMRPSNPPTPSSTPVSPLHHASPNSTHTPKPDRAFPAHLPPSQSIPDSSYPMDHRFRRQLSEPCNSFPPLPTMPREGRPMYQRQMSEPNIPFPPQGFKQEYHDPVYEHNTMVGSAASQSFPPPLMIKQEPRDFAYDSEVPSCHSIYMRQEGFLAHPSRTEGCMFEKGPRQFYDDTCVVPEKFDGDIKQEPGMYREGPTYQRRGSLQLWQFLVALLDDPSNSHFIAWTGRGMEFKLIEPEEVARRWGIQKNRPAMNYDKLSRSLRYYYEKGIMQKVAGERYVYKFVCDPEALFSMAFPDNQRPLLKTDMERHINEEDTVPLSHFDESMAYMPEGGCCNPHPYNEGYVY
# In short: as §1
sequence,measurement,setting,value
ACGCTA,binding signal,FLI1,"1.14 fold enrichment (6-mer frequency, TF over GST control)"
same,binding signal,ELK1,"1.18 fold enrichment (6-mer frequency, TF over GST control)"
same,binding signal,GABPA,"1.14 fold enrichment (6-mer frequency, TF over GST control)"
same,binding signal,ERG,"1.2 fold enrichment (6-mer frequency, TF over GST control)"
same,binding signal,ELF1,"1.15 fold enrichment (6-mer frequency, TF over GST control)"
same,binding signal,EHF,"1.1 fold enrichment (6-mer frequency, TF over GST control)"
same,binding signal,SPI1,"1.19 fold enrichment (6-mer frequency, TF over GST control)"
same,binding signal,SPIB,"1.07 fold enrichment (6-mer frequency, TF over GST control)"
same,binding signal,ELK3,"1.27 fold enrichment (6-mer frequency, TF over GST control)"
same,binding signal,FEV,"1.13 fold enrichment (6-mer frequency, TF over GST control)"
same,binding signal,ETV5,"1.17 fold enrichment (6-mer frequency, TF over GST control)"
same,binding signal,HSF1,"1.12 fold enrichment (6-mer frequency, TF over GST control)"
same,binding signal,SPIC,"1.09 fold enrichment (6-mer frequency, TF over GST control)"
same,binding signal,ELF4,"1.25 fold enrichment (6-mer frequency, TF over GST control)"
same,binding signal,ELK4,"1.06 fold enrichment (6-mer frequency, TF over GST control)"
same,binding signal,ETV2,"1.28 fold enrichment (6-mer frequency, TF over GST control)"
same,binding signal,ELF3,"1.17 fold enrichment (6-mer frequency, TF over GST control)"
same,binding signal,CRX,"1.18 fold enrichment (6-mer frequency, TF over GST control)"
same,binding signal,ETV1,"1.09 fold enrichment (6-mer frequency, TF over GST control)"
